According to PubChem BioAssay (EPA / NIEHS):
Where a structure was tested more than once in an assay, its records may differ in their call. The source made the active and inactive calls. Rule for the calls: active = hit-call score of the fitted dose curve at least 0.9, where 1 is the maximum; inactive = score below 0.9.

Experiment: ATG_AP_2_CIS: Attagene CIS-FACTORIAL HepG2 Assay for human Activator Protein 2 (AP-2) (AID 2282932)
Conditions: HepG2 AP-2 cis-reporter, Attagene transcription factor profiling; actives raise or lower the signal
Protocol: ATG_CIS is a cell-based, multiplexed-readout assay that uses HepG2, a human liver cell line, with measurements taken at 24 hours after chemical dosing in a 24-well plate.ATG_AP_2_CIS is one of 52 assay component(s) measured or calculated from the ATG_CIS assay. It is designed to make measurements of mRNA induction, a form of inducible reporter, as detected with fluorescence intensity signals by Reverse transcription polymerase chain reaction (RT-PCR) and Capillary electrophoresis technology.Data from the assay component ATG_AP_2_CIS was analyzed into 1 assay endpoint. This assay endpoint, ATG_AP_2_CIS, was analyzed with bidirectional fitting relative to DMSO as the negative control and baseline of activity. Using a type of inducible reporter, measures of mRNA for gain or loss-of-signal activity can be used to understand the reporter gene at the transcription factor-level as they relate to the gene TFAP2A and TFAP2B and TFAP2D. Furthermore, this assay endpoint can be referred to as a primary readout, because this assay has produced multiple assay endpoints where this one serves a reporter gene function. To generalize the intended target to other relatable targets, this assay endpoint is annotated to the dna binding intended target family, where the subfamily is basic helix-turn-helix leucine zipper.
Human liver HepG2 cells are transiently transfected with multiple reporter transcription units (MRTUs) in 6-well plates using FuGene 6 reagent (Roche; 3 ml FuGene/1 mg DNA). The MRTU constructs are regulated by a cis-regulating element (promoter). […] A major difference between the CIS and TRANS system is that in CIS activities of endogenous TFs are measured, whereas the TRANS assay evaluates changes in activities of exogenous, chimeric NR-Gal4 proteins. […] At the end of 24 hour incubation, total RNA was isolated using TriZol reagent (Invitrogen). The isolated RNA is then reverse-transcribed using oligo(dT) primer and Mo-MLV reverse transcriptase (Invitrogen) with DNAse I (Ambion) treatment for 30 min. The one-tenth of the produced cDNA was amplified by PCR using Taq DNA polymerase (Invitrogen) and two reporter sequence-specific primers. The PCR products were fluorescently labeled by primer extension with 6-arboxyfluorescein (6-FAM) 5'-labeled reporter sequence-specific primer (2 min at 95 C, 20 s at 68 C and 10 min at 72 C) and these products were digested with 5U of HpaI (New England Biolabs) for 2h at 37 C. The fragments were purified using Qiaquick PCR columns (Qiagen), analyzed on an ABI 3130xL genetic analyzer (Applied Biosystems) with peak positions identified by using a set of X-rhodamine (ROX)-labeled MapMarker1000 molecular weight standards (BioVentures). The raw capillary electrophoresis data was processed using Attagraph software (Attagene).

Compound | outcome | AC50
OCCN1CCOCC1 | inactive | 
CC(=O)CCC(=O)O | inactive | 
CCCCCCCCOC(C)=O | inactive | 
O=S(=O)(O)CCCN1CCOCC1 | inactive | 
Nc1ccc(N)c([N+](=O)[O-])c1 | inactive | 
CC(=O)CC(=O)N(C)C | inactive | 
NS(=O)(=O)c1cc(C(=O)O)c(NCc2ccco2)cc1Cl | inactive | 
CC1(C)[C@H](C=C(Cl)Cl)[C@H]1C(=O)OCc1cccc(Oc2ccccc2)c1 | inactive | 
CCO[Si](CCC#N)(OCC)OCC | inactive | 
N#CCCCC(C#N)CCC#N (stereo not given) | inactive | 
CC/C=C\C#N | inactive | 
Cc1cc(N)n(-c2ccccc2)n1 | inactive | 
CCCc1ccc(N)cc1 | inactive | 
O=C1OCc2ccccc21 | inactive | 
CCCCCCC(C)O (stereo not given) | inactive | 
S=c1[nH][nH]c(=S)s1 | inactive | 
OC[C@@H](O)[C@H](O)[C@@H](O)[C@@H](O)CO | inactive | 
CCCC(O)C(CC)CO (stereo not given) | inactive | 
CCCCCCCC1CCCC1=O (stereo not given) | inactive | 
Cc1cc(O)c2c(c1)C(=O)c1cc(O)cc(O)c1C2=O | inactive | 

Compound | outcome | AC50
C[C@H](CCC(=O)O)[C@H]1CC[C@H]2[C@@H]3CC[C@@H]4C[C@H](O)CC[C@]4(C)[C@H]3CC[C@]12C |  | 168 µM (active)
CCCC1CCC(=O)CC1 | inactive | 
CCOc1ccc(NC(C)=O)cc1 | inactive | 
CC(=O)OC(C)(C)C | inactive | 
CC1=CCC(C(C)C)=CC1 | inactive | 
NC(N)=NC(N)=NCCc1ccccc1 | inactive | 
N#CCCNCCC#N | inactive | 
CCCCCCCCCC(=O)OCC | inactive | 
C/C=C(\C)C(=O)OC/C=C(\C)CCC=C(C)C | inactive | 
CCC(C)(CCCC(C)C)OC(C)=O (stereo not given) | inactive | 
C[C@]12CC[C@@H]3c4ccc(O)cc4CC[C@H]3[C@@H]1CC[C@@H]2O | inactive | 65.8 µM (active)
c1ccc(Cc2ccccc2)cc1 | inactive | 
O=C(C=Cc1ccccc1)OCCCc1ccccc1 | inactive | 
CCCCCCCCCCCCN1CCOCC1 | inactive | 
CCCCCCOC(C)=O | inactive | 
NC(=O)c1cnccn1 | inactive | 
CC1(C)CC(N)CC(C)(CN)C1 (stereo not given) | inactive | 
CC1=CC[C@@H]2C[C@H]1C2(C)C | inactive | 
C=C(C)C(=O)OCCC(C)OC(=O)C(=C)C (stereo not given) | inactive | 
